# Test results reported in PubChem BioAssay AID1159580 (chemical genetic matrix, 2015).
# The whole screen tested about 5,500 compounds, of which about 2,000 (36%) were called active. Another 18% or so got no clear call; they are omitted. Some of the results follow. Values without a mark were called inactive. No stated cut-off is given here; in the data, active means normalized growth mostly below about 0.91 (no sharp cut-off); inconclusive means no clear call, values can overlap the other calls; inactive means mostly above about 0.92.
# Test: chemical genetic growth profiling, strain panel (AID 1159580);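 further: tested at 20 µM; growth read once vehicle control cultures reached saturation at 30 °C; 1 = growth at the plate median or of vehicle wells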
# Conditions: S. cerevisiae deletion strains, growth OD
structure (smiles),measurement,setting,value
COc1ccc2nc3ccccc3c(N)c2c1,normalized growth,"locus YAR019C, strain CDC15, stronger effect = lower value",0.6 (active)
same,normalized growth,"locus YBL105C, strain PKC1, stronger effect = lower value",0.592 (active)
same,normalized growth,"locus YBR135W, strain CKS1, stronger effect = lower value",0.722 (active)
same,normalized growth,"locus YBR136W, strain MEC1, stronger effect = lower value",0.657 (active)
same,normalized growth,"locus YBR160W, strain CDC28, stronger effect = lower value",0.661 (active)
same,normalized growth,"locus YDL017W, strain CDC7, stronger effect = lower value",0.636 (active)
same,normalized growth,"locus YDL028C, strain MPS1, stronger effect = lower value",0.679 (active)
same,normalized growth,"locus YDL108W, strain KIN28, stronger effect = lower value",0.737 (active)
same,normalized growth,"locus YDL214C, strain PRR2, stronger effect = lower value",0.203 (active)
same,normalized growth,"locus YDR052C, strain DBF4, stronger effect = lower value",0.701 (active)
same,normalized growth,"locus YDR054C, strain cdc34, stronger effect = lower value",0.625 (active)
same,normalized growth,"locus YDR477W, strain SNF1, stronger effect = lower value",0.198 (active)
same,normalized growth,"locus YER123W, strain YCK3, stronger effect = lower value",0.195 (active)
same,normalized growth,"locus YER133W, strain GLC7, stronger effect = lower value",0.215 (active)
same,normalized growth,"locus YFL029C, strain CAK1, stronger effect = lower value",0.579 (active)
same,normalized growth,"locus YFR003C, strain YPI1, stronger effect = lower value",0.652 (active)
same,normalized growth,"locus YFR019W, strain FAB1, stronger effect = lower value",0.208 (active)
same,normalized growth,"locus YGR040W, strain KSS1, stronger effect = lower value",0.21 (active)
same,normalized growth,"locus YGR052W, strain FMP48, stronger effect = lower value",0.235 (active)
same,normalized growth,"locus YGR092W, strain DBF2, stronger effect = lower value",0.227 (active)
same,normalized growth,"locus YHR030C, strain SLT2, stronger effect = lower value",0.188 (active)
same,normalized growth,"locus YHR079C, strain IRE1, stronger effect = lower value",0.206 (active)
same,normalized growth,"locus YHR082C, strain KSP1, stronger effect = lower value",0.27 (active)
same,normalized growth,"locus YHR205W, strain SCH9, stronger effect = lower value",0.151 (active)
same,normalized growth,"locus YIL147C, strain SLN1, stronger effect = lower value",0.63 (active)
same,normalized growth,"locus YJL095W, strain BCK1, stronger effect = lower value",0.227 (active)
same,normalized growth,"locus YJL157C, strain FAR1, stronger effect = lower value",0.176 (active)
same,normalized growth,"locus YJR016C, strain ILV3, stronger effect = lower value",0.699 (active)
same,normalized growth,"locus YJR066W, strain TOR1 (second series), stronger effect = lower value",0.246 (active)
same,normalized growth,"locus YJR066W, strain TOR1, stronger effect = lower value",0.233 (active)
same,normalized growth,"locus YKL048C, strain ELM1, stronger effect = lower value",0.264 (active)
same,normalized growth,"locus YKL067W, strain YNK1, stronger effect = lower value",0.19 (active)
same,normalized growth,"locus YKL101W, strain HSL1, stronger effect = lower value",0.193 (active)
same,normalized growth,"locus YKL193C, strain SDS22, stronger effect = lower value",0.659 (active)
same,normalized growth,"locus YKL203C, strain TOR2, stronger effect = lower value",0.204 (active)
same,normalized growth,"locus YLR113W, strain HOG1, stronger effect = lower value",0.257 (active)
same,normalized growth,"locus YLR133W, strain CKI1, stronger effect = lower value",0.199 (active)
same,normalized growth,"locus YLR403W, strain SFP1, stronger effect = lower value",0.11 (active)
same,normalized growth,"locus YML070W, strain DAK1, stronger effect = lower value",0.207 (active)
same,normalized growth,"locus YMR001C, strain CDC5, stronger effect = lower value",0.667 (active)
same,normalized growth,"locus YMR205C, strain PFK2 (second series), stronger effect = lower value",0.258 (active)
same,normalized growth,"locus YMR277W, strain FCP1, stronger effect = lower value",0.648 (active)
same,normalized growth,"locus YNL006W, strain LST8, stronger effect = lower value",0.611 (active)
same,normalized growth,"locus YNL020C, strain ARK1, stronger effect = lower value",0.196 (active)
same,normalized growth,"locus YNL161W, strain CBK1, stronger effect = lower value",0.525 (active)
same,normalized growth,"locus YNL183C, strain NPR1, stronger effect = lower value",0.283 (active)
same,normalized growth,"locus YNL207W, strain RIO2, stronger effect = lower value",0.645 (active)
same,normalized growth,"locus YNL222W, strain SSU72, stronger effect = lower value",0.638 (active)
same,normalized growth,"locus YNL307C, strain MCK1 (second series), stronger effect = lower value",0.202 (active)
same,normalized growth,"locus YOL078W, strain AVO1, stronger effect = lower value",0.689 (active)
same,normalized growth,"locus YOL136C, strain PFK27, stronger effect = lower value",0.205 (active)
same,normalized growth,"locus YOR061W, strain CKA2, stronger effect = lower value",0.186 (active)
same,normalized growth,"locus YOR119C, strain RIO1, stronger effect = lower value",0.221 (active)
same,normalized growth,"locus YOR231W, strain MKK1, stronger effect = lower value",0.225 (active)
same,normalized growth,"locus YOR329C, strain SCD5, stronger effect = lower value",0.607 (active)
same,normalized growth,"locus YPL031C, strain PHO85, stronger effect = lower value",0.214 (active)
same,normalized growth,"locus YPL153C, strain RAD53, stronger effect = lower value",0.216 (active)
same,normalized growth,"locus YPL204W, strain HRR25, stronger effect = lower value",0.198 (active)
same,normalized growth,"locus YPL209C, strain IPL1, stronger effect = lower value",0.624 (active)
same,normalized growth,"locus YPL256C, strain CLN2, stronger effect = lower value",0.252 (active)
same,normalized growth,"locus YPR025C, strain CCL1, stronger effect = lower value",0.637 (active)
same,normalized growth,"locus YPR106W, strain ISR1, stronger effect = lower value",0.679 (active)
same,normalized growth,"locus YPR111W, strain DBF20, stronger effect = lower value",1
same,normalized growth,"strain NNK1, stronger effect = lower value",0.537 (active)
same,normalized growth,"strain TSCII, stronger effect = lower value",0.58 (active)
